CHX counter – affects cycloheximide protein synthesis inhibition readout, counter-screen. cell reporter, cycloheximide protein synthesis inhibition counterscreen. max response, %. 300,000 tested, 12% active. AID 2314; in the data active means max response mostly above about 13%, no sharp cut-off; inactive means mostly below about 14%; further: read at 38.3 µM for the half of the compounds with a filed dose
FMDV inh – foot and mouth disease virus antiviral activity | Potency, µM (titrated, usually from 57.9 µM), usual class: inhibitors | FMDV antiviral cell-based qHTS | 410,000 tested, 1.2% active; calls by dose curve; tested in HEK293T cells; further: read-out not given here; nearly all actives have a fitted effect of over 45% in size
Shiga toxin inh – blocks Shiga toxin action in Vero cells; Vero cells, Shiga toxin protein synthesis inhibition reporter; inhibition, % at 38.7 µM; 290,000 tested, 9.2% active; AID 2315; in the data active means inhibition mostly above about 28%, no sharp cut-off; inactive means mostly below about 43%
Sm TGR block – inhibitors of Schistosoma mansoni thioredoxin glutathione reductase | Q962Y6 | purified TGR, DTNB reduction, TNB absorbance 405 nm | Potency, µM (top dose mostly 114 µM), hits mostly inhibitors | 360,000 tested, 3% active | AID 485364; active means well fitted inhibition curve with a large enough effect; inconclusive means small, poorly fitted or top-dose-only effect; inactive means no such curve, though single readings can be large or run the other way; further: nearly all actives have a fitted effect of over 60% in size
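Kinetic colorimetric format: TGR-catalysed, NADPH-driven DTNB reduction monitored via TNB absorbance. Enzyme dispensed at 20 nM; compound exposure 15 min at room temperature before reaction start.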
Each line names hits and unclear results; the compound was inactive in the other large screens; ! = not active in a repeat. An excerpt weighted towards active compounds, which were near 12% of everything screened.

Cn1cnc([N+](=O)[O-])c1Oc1ccc2ccccc2c1	FMDV inh 18µM, Sm TGR block 14µM
COC(=O)c1cc(CNC(=O)c2ccc(N(C)C)cc2)cc(NC(=O)c2ccccc2Cl)c1	none (no result: CHX counter, Shiga toxin inh, Sm TGR block)
O=C(Nc1cc(N2CCOCC2)ncn1)c1ccc(F)cc1	CHX counter 33.4, Shiga toxin inh 75.3
COc1ccc2[nH]c(C)c(C(=O)CN(C)C)c2c1	Sm TGR block 40µM (no result: FMDV inh)
CCOc1ccc2ncc3c(-c4ccc(C)cc4)nn(-c4cccc(F)c4)c3c2c1	none (no result: CHX counter, Shiga toxin inh)
CC[Si](CC)(CC)O[C@H]([C@@H](C)COCOC)[C@@H](C)COCc1ccc(OC)cc1	none (no result: FMDV inh, Sm TGR block)
COC(=O)c1ccc(NC(=O)CSc2cn(CC(=O)N3CCCCCC3)c3ccccc23)cc1	none (no result: CHX counter, Shiga toxin inh)
CC(=O)c1cccc(NC(=O)CSc2nc(=O)n(Cc3ccco3)c3c2CCC3)c1	none (no result: CHX counter, Shiga toxin inh)
Cc1ccc(Cl)cc1N1CCN(C(=O)c2ccc(CS(=O)Cc3ccc(Cl)cc3)o2)CC1 (stereo not given)	Sm TGR block 45µM
COc1ccc(CNC(=O)CN(Cc2ccc(Cl)cc2)S(=O)(=O)c2ccccc2)cc1	FMDV inh 28µM
Cn1c(=O)c(N)c2c3c(c(Br)ccc31)C(=O)c1ccccc1-2	FMDV inh inconclusive, Sm TGR block 13µM
CCOc1cccc(C2c3c(-c4cc(C)ccc4O)n[nH]c3C(=O)N2Cc2ccco2)c1 (stereo not given)	none (no result: CHX counter, Shiga toxin inh)
NS(=O)(=O)c1cccc(NC(=O)CCCNC(=O)c2ccc(Cl)cc2)c1	none
Cc1cccc(-n2ncc(C(=O)N3CCN(Cc4ccccc4)CC3)c2C2CCN(C(=O)OC(C)(C)C)CC2)c1	none (no result: CHX counter, Shiga toxin inh)
CCC(SC1=Nc2ccccc2C2=NC(CC(C)C)C(=O)N12)C(=O)Nc1ccc2c(c1)OCO2 (stereo not given)	CHX counter 23, Shiga toxin inh 40, Sm TGR block inconclusive
CN(C)CC1CCC/C(=C\c2ccc(OC(=O)/C=C/c3ccc(Cl)c(Cl)c3)cc2)C1=O (stereo not given)	FMDV inh 40µM (no result: CHX counter, Shiga toxin inh, Sm TGR block)
Cc1ccc(NC(=O)c2cnccn2)cc1	CHX counter 33.8, Shiga toxin inh 71.6
CCCCn1c(/C=C/c2ccco2)nc2ccccc21	Sm TGR block 10µM
CCc1cc2c(=O)c(-c3nc4ccccc4[nH]3)coc2cc1OC(=O)N1CCOCC1	CHX counter 24
NC1=NC(=O)/C(=C\c2ccc(-c3ccc(Cl)cc3)o2)S1	CHX counter 13, Shiga toxin inh 30
O=C(Oc1ccccc1)c1ccccc1	none (no result: CHX counter, Shiga toxin inh, Sm TGR block)
COc1ccc(CCC(=O)N2CCCC(Nc3ccc(C)c(C)c3)C2)cc1OC (stereo not given)	CHX counter 23
COc1ccc(CCNC(=O)C2CCCN(S(=O)(=O)c3ccc(F)cc3)C2)cc1 (stereo not given)	FMDV inh inconclusive, Sm TGR block 89.1µM
Cc1c(C(=O)N(C)C)sc2c1c(=O)n(-c1ccc(Cl)c(Cl)c1)c(=O)n2CC(=O)Nc1cccc(C(F)(F)F)c1	none (no result: CHX counter, Shiga toxin inh)
O=S1(=O)CCN(Cc2csc(-c3cccs3)n2)CC1	CHX counter 31, Shiga toxin inh 68
C1=C(c2ccc3c(c2)CN(Cc2cccn2-c2ncccn2)CCO3)Cc2ccccc21	none (no result: CHX counter, Shiga toxin inh, Sm TGR block)
COc1cc(C(=O)Nc2ccc3ccccc3c2)cc(OC)c1OC	CHX counter 14
O=C1CCCN1CCCNC(=S)Nc1ccc(Cl)cc1Cl	Sm TGR block 89µM
CCc1ccc(NC(=O)NCc2ccccn2)cc1	CHX counter 43, Shiga toxin inh 46
CN(C)S(=O)(=O)Oc1ccc(C(=O)Nc2ccc([N+](=O)[O-])cc2)cc1	none
CCOC(=O)N1CCN(c2nc(-c3ccc(F)cc3)cs2)CC1	CHX counter 23, Shiga toxin inh 48
CCc1c(C)sc(NC(NC(C)=O)(C(=O)OC)C(F)(F)F)c1C#N (stereo not given)	Sm TGR block 50µM
Cc1ccccc1NC(=O)C1CCN(S(=O)(=O)c2ccccc2)CC1	none (no result: CHX counter, Shiga toxin inh)
Cc1ccc(C(=O)O)cc1Nc1nc2ccccc2n2nnnc12	none (no result: CHX counter, Shiga toxin inh)
c1coc(-c2nnc(-c3cccs3)o2)c1	CHX counter 49, Shiga toxin inh 81
O=C(Nc1ccc(Cl)c(C(F)(F)F)c1)C(Cc1ccccc1)NS(=O)(=O)c1ccc(Br)s1 (stereo not given)	none (no result: CHX counter, Shiga toxin inh)
COc1ccc(C2C=C(c3ccc(Cl)c(Cl)c3)Nc3ncnn32)cc1 (stereo not given)	none (no result: CHX counter, Shiga toxin inh)
COCCCOc1ccnc(CS(=O)c2nc3ccccc3[nH]2)c1C (stereo not given)	CHX counter 44, Shiga toxin inh 48
Cc1c(OCC(=O)C(C)(C)C)ccc2c3c(c(=O)oc12)CCCC3	none (no result: Shiga toxin inh)
O=C(N/N=C/c1cccc([N+](=O)[O-])c1)c1cccc(Br)c1	CHX counter 22
COc1ccc(/C(C)=N/OCC(=O)Nc2nc3ccccc3s2)cc1	CHX counter 12
COc1cc(/C=N/NS(=O)(=O)c2ccc3ccccc3c2)ccc1OCCN1CCOCC1	CHX counter 18
Cc1cccc(NC(=O)c2cc(NC(=O)c3ccco3)ccc2Cl)n1	Shiga toxin inh 21.2
O=c1[nH]c2ccccc2nc1/C=C(\O)c1cccs1	CHX counter 42.2, Shiga toxin inh 109.0
Cc1ccc(CNc2ncnc3sc(C(=O)N4CCC[C@H]4C(N)=O)c(C)c23)o1	none (no result: CHX counter, Shiga toxin inh, Sm TGR block)
O=C(COc1ccccc1F)Nc1ccc2nc(SCC(=O)N3CCc4ccccc43)sc2c1	none (no result: CHX counter, Shiga toxin inh)
O=C(O)c1ccc(COc2c(F)c(F)c(F)c(F)c2F)o1	Sm TGR block 45µM
CCOC(=O)c1[nH]c(C)c(C(=O)Nc2ccccc2F)c1C	CHX counter 25, Shiga toxin inh 60
Cc1ccc(CNC(=O)C(CC(C)C)N2Cc3ccccc3C2=O)cc1 (stereo not given)	none (no result: CHX counter, Shiga toxin inh)
CCOC(=O)c1c(C)[nH]c(N=Nc2ccccc2Cl)c1C	CHX counter 65, Shiga toxin inh 97
CCc1c(C)sc2c1CCN(C(=O)Nc1cc(C)ccc1OC)C2c1ccc(F)cc1 (stereo not given)	FMDV inh inconclusive (no result: CHX counter, Shiga toxin inh)
Cc1ccc(NC(=O)CSc2nnc(-c3cc4occc4n3C)n2-c2ccccc2C)c(C)c1	none (no result: CHX counter, Shiga toxin inh)
N=c1sccn1CC(=O)Nc1ccc(Cl)cc1[N+](=O)[O-]	Sm TGR block 40µM
COc1cccc(/C=C/C(=O)OCC(=O)Nc2cccc(S(=O)(=O)N3CCCCC3)c2)c1OC	Shiga toxin inh 61
COc1ccccc1C(=O)NNC(=O)C1CC=CCC1 (stereo not given)	CHX counter 25.1
CCCC(=O)Nc1cc(C)c(O)c(-c2nc3ncccc3o2)c1	none (no result: CHX counter, Shiga toxin inh)
CCC(=O)Nc1ccc(C(=O)Nc2ccc(OC)cc2[N+](=O)[O-])cc1	none
O=C(c1ccc(C(F)(F)F)cc1)C1CCCN(C(=O)CCn2cncn2)C1 (stereo not given)	none
COc1ccc(S(=O)(=O)N2CCCC(C(=O)NCc3ccc(F)cc3)C2)cc1 (stereo not given)	none
CCc1nnc2c3ccccc3nc(N3CCN(c4cc(C)ccc4C)CC3)n12	none (no result: CHX counter, Shiga toxin inh)
Nc1ccc(C(=O)OCC(=O)Nc2cc([N+](=O)[O-])ccc2F)cc1	CHX counter 12
COc1ccc(-c2sc3cc(OC)c(OC)cc3c2C#CC2(O)CCCCC2)cc1	Sm TGR block 8.9µM (no result: CHX counter, Shiga toxin inh)
O[C@@H]1COC(Nc2ccc(N=Nc3ccccc3)cc2)C[C@@H]1O (stereo not given in full)	CHX counter 61.9, Shiga toxin inh 94.9
C/C(=N\NC(=O)c1cccc(O)c1)c1ccc(NC(=O)Cc2ccccc2)cc1	CHX counter 34.0, Shiga toxin inh 69.3
COC(=O)Cc1[nH]nc2c1C(c1cc(OC)c(OC)c(OC)c1)C(C#N)=C(N)O2 (stereo not given)	none
Cc1ccc(NC(=O)c2ccccc2)cc1C	none (no result: CHX counter, Shiga toxin inh)
CCC(=O)Nc1cc(ON=C(C)C)cc([N+](=O)[O-])c1	none
CCOc1ccc(NC(=O)C2CCN(C(=O)N3CC(C)Oc4ccc(Cl)cc43)CC2)cc1 (stereo not given)	none (no result: CHX counter, Shiga toxin inh)

Screening data from PubChem BioAssay.
